# AmpC inh detg: inhibitors of E. coli AmpC beta-lactamase with detergent. P00811. 370,000 tested, 0.041% active. AmpC hydrolysis of nitrocefin, absorbance 480 nm, 0.01% Triton. AID 485294. Potency, µM (series often up to 114 µM), for the others: at the top dose activity change, negative = inhibition, usual class: inhibitors;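 also: 0% = no-compound wells and -100% = no-enzyme wells; nearly all actives have a fitted effect of over 25% in size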
# Target sequence (P00811 whole entry, looked up): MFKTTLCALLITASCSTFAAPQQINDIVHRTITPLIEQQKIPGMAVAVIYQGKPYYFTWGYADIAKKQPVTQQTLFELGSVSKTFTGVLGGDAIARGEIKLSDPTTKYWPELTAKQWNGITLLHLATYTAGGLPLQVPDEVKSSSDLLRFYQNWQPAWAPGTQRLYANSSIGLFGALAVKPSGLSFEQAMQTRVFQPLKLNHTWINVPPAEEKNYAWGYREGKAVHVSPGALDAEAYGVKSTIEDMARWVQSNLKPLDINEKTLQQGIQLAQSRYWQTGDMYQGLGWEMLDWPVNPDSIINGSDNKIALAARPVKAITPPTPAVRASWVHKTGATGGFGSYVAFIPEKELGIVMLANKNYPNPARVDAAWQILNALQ
#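 20 mM phosphate pH 7.0 + 0.01% (detergent screen) or 0.0001% Triton X-100; 5.3 nM AmpC reagent; cpd preinc 15 min RT; nitrocefin (800 uM stock) to start; A480 q20 s × 4 min; Activity was normalised to no-enzyme and no-compound control wells.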
# HCV inhibitor: blocks hepatitis C virus | Huh7.5.1 HCVcc-Cre infection, luciferase reporter, 44 h | Potency, µM (top dose mostly 41.8 µM), inactives show at the top dose activity change, negative = inhibition, hits mostly inhibitors | 340,000 tested, 3.4% active
#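 Whole-lifecycle infectious HCVcc-Cre system; cells 1,000/well, compound then virus (~0.5 moi) added 4 h after plating, 44 h culture. Luciferase read 15 sec following 15 min substrate incubation, room temp.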
# Pf growth 96h: inhibits malaria parasite growth, 96 h. P. falciparum luciferase reporter growth, 96 h. Potency, µM (highest dose often 28.7 µM), for the others: top-dose activity change, negative = inhibition, usual class: inhibitors. 320,000 tested, 6.9% active
#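 Cell-based qHTS: luciferase-tagged P. falciparum in erythrocytes (2% hematocrit, 0.05% parasitemia final) incubated with compounds for 96 hours, 37 C, 5% CO2; luciferase detection reagent then added and luminescence measured.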
# AmpC no deterg: inhibitors of E. coli AmpC beta-lactamase without detergent; AmpC nitrocefin hydrolysis, absorbance 480 nm, 0.0001% Triton; Potency, µM (titrated, usually from 57.1 µM), for inactives: at the highest dose activity change, negative = inhibition, hits mostly inhibitors; P00811; AID 485341; 330,000 tested, 0.52% active;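 also: plate controls were no compound for no effect and no enzyme for full effect; nearly all actives have a fitted effect of over 20% in size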
#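 20 mM phosphate pH 7.0 + 0.01% (detergent screen) or 0.0001% Triton X-100; 5.3 nM AmpC reagent; cpd preinc 15 min RT; nitrocefin (800 uM stock) to start; A480 q20 s × 4 min; Activity was normalised to no-enzyme and no-compound control wells.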
# AMA1-RON2 inh: disrupts binding of P. falciparum AMA1 to RON2; AlphaScreen AMA1-biotinylated RON2 peptide binding; Potency, µM (highest dose often 58.2 µM), inactives show at the highest dose activity change, negative = inhibition, most hits filed as inhibitors; 360,000 tested, 0.2% active; AID 720542;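 also: 0% = vehicle wells and -100% = peptide control; nearly all actives have a fitted effect of over 45% in size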
#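 AMA1 (3D7) with his tag at 25 nM final met compounds first, then biotinylated RON2 peptide at 25 nM; detection used donor plus acceptor beads, 10 µg/mL apiece, read by AlphaScreen after 30 min at room temperature.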
# Pf growth 48h: inhibits P. falciparum growth in the first generation, 48 h. P. falciparum luciferase growth in erythrocytes, 48 h. 310,000 tested, 5.9% active. Potency, µM (series often up to 28.7 µM), without a hit: at the top dose activity change, negative = inhibition, hits mostly inhibitors
#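 Erythrocytes infected with P. falciparum carrying an integrated firefly luciferase reporter (2% hematocrit, 0.1% parasitemia final) were exposed to compounds in RPMI 1640 with 0.5% Albumax at 37 C, 5% CO2. Growth inhibition was scored as reduced luminescence.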
# * marks the source's active call; other numbers are inactive results; ? = inconclusive; / = not tested or not shown; [ ] = dose if it differs, or a comment. In the library only some 11% were active in any assay of this set; here they are far more common. Calls follow the shape of the dose curve; as a rule, active = well fitted curve in the direction sought with a large enough effect; inconclusive = small, poorly fitted or top-dose-only effect, or another doubt; inactive = no such curve, though single readings can be large; an effect the other way counts as inactive or inconclusive. Unless noted, % is scaled to controls: 0 for no effect and ±100 for the full control effect; potency is read from the fitted curve at half-maximal effect.
SMILES,AmpC inh detg,HCV inhibitor,Pf growth 96h,AmpC no deterg,AMA1-RON2 inh,Pf growth 48h
CC1Sc2ccc(S(=O)(=O)CCC(=O)NCc3ccccc3)cc2NC1=O (stereo not drawn),-13%,-1%,?,-19%,8%,-1%
CSc1c(CC(=O)NCCCO)n(Cc2ccccc2)c2ccccc12,?,12%,9.3µM*,117%,0%,-14%
CCCn1c(=O)c(C(=O)NCc2ccncc2)c(O)c2ccccc21,-11%,4%,/,11%,-6%,-1%
Oc1cc(Nc2ccccc2)cc2cccnc12,-1%,/,2.6µM*,-14%,/,2.1µM*
CCN(CC)S(=O)(=O)c1ccc(N2CCOCC2)c(NC(=O)C(=O)c2c(-c3ccccc3)cc3ccccn23)c1,4%,14µM*,/,0%,-29%,6.6µM*
O=C(Cn1c(SCC(=O)Nc2ccc(F)cc2)nc2ccccc21)NCc1ccccc1Cl,-1%,/,/,/,/,/
CC(C)N1CCc2c(sc(NC(=O)c3cc(-c4cccs4)nc4ccccc34)c2C(N)=O)C1,-8%,10µM*,?,245%,7%,?
COC(=O)C1C(=O)C2=C(CC1C)NC(C)=C(C(=O)OCCOc1ccccc1)C2c1ccc(C)o1 (stereo not drawn),-3%,13µM*,/,39%,-10%,0%
Cn1c(SCC(=O)NC(C)(C)C)nc(O)cc1=O,?,10%,5%,-8%,0%,-5%
Cc1c(C(=O)NCc2ccco2)sc2nc(-c3ccccc3)cn12,-13%,10µM*,?,-27%,-2%,?
C[C@@H]1CN([C@H](C)CO)C(=O)c2cc(NC(=O)Cc3ccccc3)ccc2O[C@H]1CN(C)Cc1ccc(Oc2ccccc2)cc1,/,11µM*,/,224%,9%,/
Cc1nnc(SCC(=O)NC2CC2)n1-c1ccccc1,0%,13%,4.7µM*,-15%,14%,8%
COc1cc(OC)c(NC(=O)Nc2nnc(N(C)C3CCCCC3)s2)cc1Cl,-9%,/,/,/,/,/
CCN1CCCC1CN(Cc1cc2c(C)cc(C)cc2[nH]c1=O)C(=O)NC1CCCCC1 (stereo not drawn),?,-7%,/,112%,-7%,9.3µM*
COc1ccc(C)cc1S(=O)(=O)NCCC1=CCCCC1,-4%,35µM*,/,-3%,3%,-13%
N/C(=N\c1nc2ccccc2o1)NC(=O)/C=C/c1ccccc1,-4%,-18%,30%,5µM*,95%,13%
Oc1ccc(/C=N/N=C(c2ccccc2)c2ccccc2)c(O)c1O,0%,3%,?,-43%,7%,?
CC1CCCN(CCCNS(=O)(=O)c2cc(Br)cc3c2N(C(=O)C2CC2)CC3)C1 (stereo not drawn),-7%,-10%,21%,-16%,-4%,-5%
O=C(c1ccco1)N1N=C(c2cccs2)CC1c1ccc(F)cc1 (stereo not drawn),3%,?,0.83µM*,-21%,9%,/
O=C1CCCN2N=C(SCC(=O)Nc3ccc(Cl)cc3)SC2=N1,-2%,2%,10µM*,-9%,-4%,-13%
CC(C)CC1c2[nH]c3ccccc3c2CCN1C(=O)c1cnccn1 (stereo not drawn),-2%,-6%,?,11%,-7%,?
CCC(C(=O)OCc1cc(=O)n2nc(CCOC)sc2n1)c1ccccc1 (stereo not drawn),-1%,/,/,/,/,/
O=C(C1CC1)N1CCc2cc(Br)cc(S(=O)(=O)Nc3ccc(C(F)(F)F)cc3)c21,6%,/,/,/,/,/
Cc1cc(C)cc(NC(=O)CN2C(=O)CCc3cc(S(=O)(=O)N4CCCCC4)ccc32)c1,2%,/,/,/,/,/
O=C(O)CC(Cc1ccc(Br)cc1)C(=O)O (stereo not drawn),-2%,23%,?,-15%,19%,1%
SMILES,AmpC inh detg,HCV inhibitor,Pf growth 96h,AmpC no deterg,AMA1-RON2 inh,Pf growth 48h
CCOc1cc(NC(=O)c2ccco2)c(OCC)cc1NC(=O)Cc1cccc(OC)c1,-10%,13µM*,1%,75%,-21%,4.7µM*
CCc1ccccc1NS(=O)(=O)c1ccc(-c2coc(C)n2)cc1,2%,/,/,/,/,/
CC(=O)Nc1nc2ccccc2n1Cc1ccccc1,4%,-4%,12µM*,-13%,49%,?
Cc1ccc(OCc2nnc(SCc3cc(=O)[nH]c4ccccc34)n2-c2ccccc2)cc1,-10%,-26%,5.9µM*,-5%,-17%,?
Fc1ccccc1-c1csc(=Nc2cccnc2)n1CCCn1ccnc1,-8%,22µM*,15µM*,37%,-29%,7.4µM*
COc1ccccc1NC(=S)N(Cc1ccccc1)Cc1ccccn1,?,12%,?,-24%,16%,25%
Cc1cccc(N2CCN(C(=O)c3cc4ccc5cccnc5c4[nH]3)CC2)c1C,-1%,/,/,/,/,/
CCCn1nc(C(=O)NNC(=O)Cc2ccc(S(=O)(=O)N3CCOCC3)s2)c2ccccc2c1=O,-11%,?,?,-25%,58%,12µM*
COC(=O)C1=CN(c2ccc(F)cc2)C=C(C(=O)OC)C1c1ccc([N+](=O)[O-])cc1,-12%,/,9.3µM*,-9%,-13%,7.4µM*
Cc1ccc(C(=O)Nc2ccc(N3CCN(C(=O)c4ccco4)CC3)cc2)c(Cl)c1,-2%,11µM*,9%,6%,-12%,13µM*
Cc1ccc(C2(c3noc(CN4C[C@@H](C)O[C@@H](C)C4)n3)CCCC2)cc1,-1%,-13%,12µM*,128%,5%,12µM*
CCCCOC(=O)c1ccc(Nc2ncnc3[nH]ncc23)cc1,-9%,/,/,/,/,/
COc1ccc(-c2oc3ccc(-c4cc(OC)c(OC)c(OC)c4)cc3c2C#Cc2ccsc2)cc1,-5%,-6%,7.4µM*,-21%,-5%,-41%
CCC(=O)Nc1ccc2nc(SCCOc3ccc(C)cc3)sc2c1,15%,/,/,/,/,/
O=C(C1CCN(Cc2ccc(F)cc2)CC1)N(CCO)Cc1ccccc1,0%,2%,/,-16%,-5%,-17%
O=C1CNC(c2ccccc2Cl)c2cc(Br)ccc2N1 (stereo not drawn),?,-1%,4.7µM*,-2%,2%,-16%
Cc1ccc2[nH]c(=O)c3cc(C(=O)N4CCN(c5ccccc5)CC4)sc3c2c1,0%,/,/,/,/,/
COC(=O)c1ccc(CNCC(=O)Nc2ccc(C(=O)OC)cc2)cc1,15%,-42%,0.93µM*,12%,0%,?
Cc1c(OC(C)C(=O)NC2CC(C)(C)NC(C)(C)C2)ccc2c3c(c(=O)oc12)CCC3 (stereo not drawn),-7%,-14%,?,-10%,4%,?

# Compound activity from PubChem.
